Here are results for 33 compounds from PubChem BioAssay (EPA / NIEHS).

Results filed as inconclusive are left out. Activity calls are given as the source filed them. Rule for the calls, unless noted: active = hit-call score of the fitted dose curve at least 0.9, where 1 is the maximum; inactive = score below 0.9.

The nature of experiment [1]: CCTE_Harrill_HTTr_Apoptosis_MCF7: CCTE's 6-hour Apoptosis Assessment for the High-Throughput Transcriptomics (HTTr) Platform, in MCF-7 cells cultured in DMEM + 10% fetal bovine serum, Harrill Lab (AID 2284011). In short, it runs like this: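 MCF-7 cells in DMEM + 10% fetal bovine serum were exposed to chemicals for 6 hours over an eight-point dilution series. Caspase-3/7 activation was imaged by high content imaging with CellEvent Caspase 3/7 Green; bidirectional fitting used DMSO as baseline.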

Experiment [2] in a line: CCTE_Harrill_HTTr_CellCount_MCF7: CCTE's Cell Proliferation Assessment for the High-Throughput Transcriptomics (HTTr) Platform, Harrill Lab (AID 2284012; active = hit-call score of the fitted dose curve at least 0.9, where 1 is the maximum;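 note: count of Hoechst-stained nuclei per well by high-content imaging in MCF-7 cells; cells exposed to compound for six hours; intended direction is loss of nuclei count meaning fewer cells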). The method, boiled down:
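For this full-screen endpoint, MCF-7 cultures received eight compound dilutions for six hours. Well nuclei counts from Hoechst imaging were analyzed relative to DMSO.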

The nature of experiment [3]: CCTE_Deisenroth_AIME_384WELL_CTox_Active: Cytotoxicity Assessment (CTOX) in CCTE's 384-well Estrogen Receptor Transactivation Assay with AIME metabolic competence (metabolism positive), Deisenroth Lab (AID 2284037; active = hit-call score of the fitted dose curve at least 0.9, where 1 is the maximum;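 note: chemicals first conditioned 2 h by alginate-bound induced rat liver S9 before cells; activity means signal loss indicating cell death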). In short, it runs like this:
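VM7Luc4E2 breast cells received medium pre-incubated 2 h with chemical over alginate microspheres holding induced male Sprague Dawley rat liver S9; viability read 24 h later by protease-substrate fluorescence. Loss of signal, bidirectional fit, 0.002–200 uM.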

Experiment [4] in a line: CCTE_Deisenroth_AIME_384WELL_CTox_Inactive: Cytotoxicity Assessment (CTOX) in CCTE's 384-well Estrogen Receptor Transactivation Assay without AIME metabolic competence (metabolism negative), Deisenroth Lab (AID 2284039; active = hit-call score of the fitted dose curve at least 0.9, where 1 is the maximum;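 note: cell viability via live-cell protease substrate cleaved to fluorescent probe; cells exposed 24 h to medium preincubated 2 h with alginate-water beads without S9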). The method, boiled down:
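VM7Luc4E2 human breast cells received conditioned medium from a 2 h incubation of chemical with alginate-water microspheres (no S9), then were exposed 24 h. Viability was read as protease-substrate cleavage to a fluorescent probe; loss of signal was fitted bidirectionally over 0.002–200 uM.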

Experiment [5] can be described thus: CCTE_Shafer_MEA_acute_burst_number: CCTE's Neural Acute Assay for Single-Electrode Bursts, Shafer Lab (AID 2284013). In short, it runs like this:
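Burst totals were derived with adaptive spike detection (8x rms threshold) on filtered signals from rat cortical cultures; change relative to pre-treatment baseline after 40-min compound exposure (0.03-40 uM) was fitted in the negative direction against DMSO.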

The nature of experiment [6]: CCTE_Shafer_MEA_acute_per_burst_spike_number_mean: CCTE's Neural Acute Assay for Average Number of Spikes Per Burst, Shafer Lab (AID 2284015).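 Note: hits are decreases in mean spikes per burst versus baseline.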 The method, boiled down: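 Primary rat cortical neurons on 48-well MEA plates, treated on DIV 13 or 15 at 0.03-40 uM. Spontaneous activity recorded 40 min before and 40 min after compound at 37 C; percent change in mean spikes per single-electrode burst per well, fitted in the loss direction versus DMSO.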

Experiment [7] in a line: CCTE_Shafer_MEA_acute_interburst_interval_mean: CCTE's Neural Acute Assay for Mean Interburst Interval, Shafer Lab (AID 2284016).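 Note: percent change of mean interburst interval versus each well's own pre-dose baseline; curves fitted for decrease in interburst interval relative to DMSO.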 In short, it runs like this:
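Primary rat cortical neurons on 16-electrode MEA wells were recorded 40 min at baseline on DIV 13 or 15, then 40 min after compound (0.03-40 uM), at 37 C. Value is percent change in mean interburst interval per well, DMSO as negative control.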

Experiment [8] is described as follows: CCTE_Shafer_MEA_acute_burst_percentage_mean: CCTE's Neural Acute Assay for Percentage of Spikes in a Burst, Shafer Lab (AID 2284017). In short, it runs like this:
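Primary rat cortical neurons on 16-electrode MEA wells; 40 min baseline recorded at DIV 13 or 15, then 40 min after compound (0.03-40 uM) at 37 C. Well-mean fraction of spikes in single-electrode bursts; percent change from baseline, DMSO as negative control.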

Experiment [9] is described as follows: CCTE_Shafer_MEA_acute_burst_percentage_std: CCTE's Neural Acute Assay for Standard Deviation of Burst Percentage, Shafer Lab (AID 2284018).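 Note: fitted in the negative direction so actives lower burst percentage SD.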 The method, boiled down: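 Primary rat cortical neurons on 16-electrode MEA wells were recorded 40 min at baseline (DIV 13 or 15), then 40 min after compound (0.03-40 uM), at 37 C. Well value is SD across electrodes of spikes-in-bursts/total spikes; endpoint is percent change, DMSO-referenced.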

A short description of experiment [10]: CCTE_Shafer_MEA_acute_per_network_burst_spike_number_mean: CCTE's Neural Acute Assay for Average Number of Spikes in a Network Burst, Shafer Lab (AID 2284019).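 Note: curve fitted for loss of signal so actives reduce spikes per network burst.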 The method, boiled down:
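Acute exposure of rat primary cortical networks (DIV 13/15) on MEAs; adaptive spike detection at 8x rms noise, 37 C. Percent change in spikes per network burst after 40 min with compound (0.03-40 uM), negative direction vs DMSO.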

A short description of experiment [11]: CCTE_Shafer_MEA_acute_per_network_burst_spike_number_std: CCTE's Neural Acute Assay for Standard Deviation of Number of Spikes in a Network Burst, Shafer Lab (AID 2284020).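 Note: fitted for decrease in spike-number SD versus DMSO so actives lower it.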 The method, boiled down: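 Acute MEA exposure, rat cortical neurons, 0.03-40 uM. Per-well % change versus own baseline; DMSO as negative control.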
Experiment [12] in a line: CCTE_Shafer_MEA_acute_per_network_burst_electrodes_number_mean: CCTE's Neural Acute Assay for Mean Number of Electrodes in a Network Burst, Shafer Lab (AID 2284021).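 Note: curves fitted for decreases only so hits reduce electrodes per burst.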 In short, it runs like this: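 Rat primary cortical neurons on 16-electrode MEA wells were recorded 40 min at baseline on DIV 13 or 15, then 40 min after compound (0.03-40 uM), at 37 C. Value is percent change per well, fitted in loss direction versus DMSO.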

Experiment [13] in a line: CCTE_Shafer_MEA_acute_network_burst_percentage: CCTE's Neural Acute Assay for Percentage of Network Bursts, Shafer Lab (AID 2284022).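 Note: curves fitted for loss so actives lower network burst percentage.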 The method, boiled down:
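Primary rat cortical neurons on 16-electrode MEA wells, treated on DIV 13 or 15 with compound (0.03-40 uM); 40-min baseline and 40-min post-exposure recordings at 37 C. Value is percent change in spikes within network bursts versus baseline, DMSO negative control.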

Experiment [14] in a line: CCTE_Shafer_MEA_acute_cross_correlation_area: CCTE's Neural Acute Assay for Area of Cross Correlation, Shafer Lab (AID 2284024).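 Note: area under pooled inter-electrode spike cross-correlation near zero lag as percent change from own baseline; curves fitted for loss of cross-correlation area so actives lower synchrony.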 The method, boiled down:
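Primary rat cortical neurons on 48-well MEA plates (16 electrodes/well) were recorded 40 min at baseline on DIV 13 or 15, then 40 min with compound (0.03-40 uM) at 37 C; cross-correlation area expressed as percent change from baseline.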

The nature of experiment [15]: CCTE_Shafer_MEA_acute_cross_correlation_HWHM: CCTE's Neural Acute Assay for Cross Correlation at Half Width at Half Maximum, Shafer Lab (AID 2284026).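 Note: spontaneous network firing of rat primary cortical neurons on multiwell microelectrode arrays; hits are a decrease in cross-correlogram half width relative to DMSO.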 In short, it runs like this: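 Primary rat cortical neurons on 16-electrode MEA wells; 40-min baseline on DIV 13 or 15, then 40-min recording with compound (0.03-40 uM) at 37 C. HWHM of spike cross-correlogram expressed as percent change from baseline per well, DMSO reference.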

Experiment [16] can be described thus: CCTE_Shafer_MEA_acute_synchrony_index: CCTE's Neural Acute Assay for Synchrony, Shafer Lab (AID 2284027).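 Note: network synchrony index of spontaneous spiking in primary rat cortical neurons on MEAs; fitted for loss of signal so actives lower synchrony relative to DMSO.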 The method, boiled down: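 Acute exposure of rat primary cortical neurons (DIV 13 or 15) at 0.03-40 uM. Synchrony index, 40 min before vs after, as % change relative to DMSO control.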
Experiment [17] in a line: CCTE_Shafer_MEA_dev_firing_rate_mean: CCTE's Neural Network Formation Assay for Mean Firing Rate, Shafer Lab (AID 2284031).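 Note: curve fitted for loss of firing so AC50 reflects decreased mean firing rate.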 In short, it runs like this:
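Extracellular spike frequency, AUC over DIV 5–12 recordings, in rat cortical neuron MEA cultures dosed from plating; loss direction vs DMSO.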

A short description of experiment [18]: CCTE_Shafer_MEA_dev_per_burst_spike_percent: CCTE's Neural Network Formation Assay for Percent of Spikes in a Burst, Shafer Lab (AID 2284032).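 Note: fitted as a decrease in burst spike percentage below DMSO baseline.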 The method, boiled down:
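Value is trapezoidal AUC over recordings on days 5, 7, 9 and 12 of the well-mean fraction of spikes falling in single-electrode bursts; rat cortical cultures exposed continuously from plating, treatment renewed DIV 5 and 9, fitted downward against DMSO.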

`O=C(NO)c1ccccc1`: the result in experiment [1] and in [2] was inactive.
In the case of `CC(C)(c1ccc(Oc2ccc(N)cc2)cc1)c1ccc(Oc2ccc(N)cc2)cc1`, the outcome in experiment [1] and in experiment [2] was inactive.
`O=C(c1ccccc1)c1ccccc1`: the outcome in experiment [1] and in [2] was inactive.
Turning to `O=C(O)c1cccc(C(=O)O)n1`, the result in experiment [1] and in experiment [2] was inactive.
On to `C=CC(C)(CCC=C(C)C)OC(C)=O` (stereo not drawn), for which the result in experiment [1] and in [2] was inactive.
`Nc1ccc(O)c(C(=O)O)c1`: the result in experiment [1] was inactive.
For the compound `CNNCc1ccc(C(=O)NC(C)C)cc1`, the result in experiment [1] and in experiment [2] was inactive.
`c1cc2cccc3c4cccc5cccc(c(c1)c23)c54`: the result in experiment [1] was inactive.
For the compound `O=c1cc(-c2ccccc2)oc2ccc3ccccc3c12`, the outcome in experiment [1] and in experiment [2] was inactive.
Consider `CCCCCC(C)OC(=O)COc1ccc(Cl)c2cccnc12` (stereo not drawn), for which the outcome in [1] and in experiment [2] was inactive.
For `Cc1cncc(C)c1`, the outcome in experiment [1] and in experiment [2] was inactive.
For the compound `CC1=NN(c2ccccc2)C(=O)C1`, the result in experiment [1] was inactive.
With `CC1COCc2cc3c(cc21)C(C)(C)C(C)C3(C)C` (stereo not drawn), the result in experiment [1] and in [2] was inactive.
Consider `O=C(O)C(=O)O`, for which the outcome in experiment [1] and in experiment [2] was inactive.
Usually AC50 stands for the concentration giving half of the maximal activity seen. Regarding `CCCCCCCCCCCC[N+](C)(C)Cc1ccccc1`, the AC50 in experiment [1] was 70.8 µM (active); in experiment [2], 70.3 µM (active).
Regarding `NS(=O)(=O)O`, in [1], the result was inactive.
Take `CC(C)(C)c1ccc(CCC=O)cc1`: the result in [1] and in experiment [2] was inactive.
In the case of `O=C(NCc1ncc(C(F)(F)F)cc1Cl)c1c(Cl)cccc1Cl`, the result in [1] was inactive.
In the case of `C[C@]12CC[C@@H]3c4ccc(O)cc4CC[C@H]3[C@@H]1CC[C@@H]2OC(=O)CCC1CCCC1`, the result in experiment [1] and in [2] was inactive.
Consider `CC1=CC(=O)c2ccccc2C1=O`, for which the result in [1] and in experiment [2] was inactive.
`COC1=CC(=O)C[C@@H](C)[C@]12Oc1c(Cl)c(OC)cc(OC)c1C2=O`: the outcome in [1] and in experiment [2] was inactive.
For the compound `COc1cc(OC)nc(NC(=O)NS(=O)(=O)Nc2ccccc2C(=O)N(C)C)n1`, in experiment [1], the outcome was inactive.
For the compound `C=C(c1ccc(C(=O)O)cc1)c1cc2c(cc1C)C(C)(C)CCC2(C)C`, the result in [1] was inactive.
Take `CC(C)(C)C1CCCCC1O` (stereo not drawn): the result in experiment [1] and in [2] was inactive.
In the case of `CC(C)(C)c1ccc(O)c(O)c1`, the result in experiment [1] and in experiment [2] was inactive.
Take `CC1CCC(CO)CC1` (stereo not drawn): the result in [1] and in experiment [2] was inactive.
With `Cc1ccc(N=Nc2c(O)ccc3ccccc23)c(C)c1`, in experiment [1], the outcome was inactive.
Regarding `C=Cc1ccc(O)c(OC)c1`, the outcome in experiment [1] and in [2] was inactive.
`CC(C)(O)C(=O)c1ccccc1`: the outcome in experiment [1] was inactive.
On to `Cc1cccc2c1ccc1ccccc12`, for which the result in [1] and in experiment [2] was inactive.
On to `Cc1[nH]nc2c1N=C(c1ccccc1Cl)c1cc([N+](=O)[O-])ccc1N2`, for which the outcome in experiment [1] and in experiment [2] was inactive. Further, the AC50 in [3] is 159 µM (active); in experiment [4], 138 µM (active).
With `CCCCCCCCCCCCCCCCCC[N+](C)(C)Cc1ccccc1`, the result in experiment [1] and in experiment [2] was inactive.
For the compound `O=C(CCCN1CCC(O)(c2ccc(Cl)cc2)CC1)c1ccc(F)cc1`, the outcome in [1], in experiment [2], in [5], in experiment [6], in [7] and in [8] was inactive. For the same compound, the compound was classed as inactive in experiment [9], in [11], in experiment [12], in experiment [13], in experiment [14] and in experiment [15]. In experiment [16], the compound was called inactive. The figures for the concentration at half-maximal activity (AC50) in experiment [10], in [17] and in experiment [18] were 0.451 µM (active), 0.39 µM (active) and 4.18 µM (active), respectively.
